The structures appear in SMILES notation. Out of some 290,000 compounds screened, about 890 (0.31%) were called active. The sample holds actives, similar compounds and a random draw of the others, so the mix is not that of the screen. No stated cut-off is given here; in the data, active means inhibition mostly above about 52% (no sharp cut-off); inactive means mostly below about 76%.

This test is described as follows: cell-free HIV fusion peptide-binding blockers – biochemical, uHTS, fluorescence dequenching, primary screen (AID 1986). The settings on record: 30 min, stronger effect = higher value.
[1] abbreviates: measured here: repeat confirmation average inhibition, at 18.6 µM.

A word on the inhibition: it is the drop in the measured response relative to a control, in per cent. In the case of `O=C(NCC1CCCO1)C1CCN(C2CCN(Cc3ccco3)CC2)CC1` (stereo unspecified), the inhibition (at 20 µM) is 1.6% (inactive).

On to `NC(=S)N/N=C/c1ccccc1O`, for which the inhibition (at 20 µM) is -1.4% (inactive).

Consider `O=C(Cc1ccc(Cl)cc1)Nc1cc(S(=O)(=O)N2CCOCC2)ccc1N1CCCC1`, for which, where the note is “at 20 µM”, the inhibition was 1.2% (inactive).

`C=C1c2cccc(O)c2C(O)=C2C(=O)[C@]3(O)C(O)=C(C(N)=O)C(=O)[C@@H](N(C)C)[C@@H]3[C@@H](O)[C@H]12`: the inhibition (at 20 µM) is 63.7% (active).

Consider `CCOC(=O)/C(=N\Nc1cccc(C(F)(F)F)c1)N1CCOCC1`, for which, for the setting “at 20 µM”, the inhibition is -4.2% (inactive).

As to `Cc1ccc(-c2c(C(=O)Nc3ccccc3C)c(C)[nH]c(=S)c2C#N)o1`, the inhibition (at 20 µM) is 33.1% (inactive).

As for `Nn1cnnc1SCC(=O)Nc1ccc2c(c1)OCO2`, the inhibition (at 20 µM) is 0.5% (inactive).

On to `N#Cc1c2nc3ccccc3nc2n2cc(NC(=O)c3ccc(F)cc3)ccc12`, for which the inhibition is 76.7% (inactive) (at 20 µM) and -2.2% under setting [1].

Take `CCCN1C(=O)/C(=C/c2c(N3CCNC(=O)C3CC(=O)OCC)nc3c(C)cccn3c2=O)SC1=S` (stereo unspecified): for the setting “at 20 µM”, the inhibition was 146% (inactive).

Consider `Cc1ccc(C)c2[nH]c(=O)c(CN(Cc3cccs3)C(=S)NCc3ccco3)cc12`, for which the inhibition (at 20 µM) was 16.7% (inactive).

In the case of `Cc1ccc(O)c(N=Cc2cc(Cc3ccccc3)cc([N+](=O)[O-])c2O)c1`, the inhibition reads like this: (at 20 µM) 58% (inactive); under setting [1], 14.2%.

As to `Cn1nc(C(F)(F)F)cc1-c1ccc(/C=C(\C#N)C(=O)c2cccc(C(F)(F)F)c2)s1`, the inhibition (at 20 µM) was 55.2% (active).

Consider `Cc1ccc(-c2nc3sc(C#N)c(N)n3c(=O)c2C#N)cc1`, for which the inhibition runs as follows: (at 20 µM) 59.9% (active); under setting [1], 52.2%.

As for `CCS(=O)(=O)c1ccc2oc(Nc3cc(Cl)ccc3OC)nc2c1`, the inhibition (at 20 µM) was -1% (inactive).

As for `Cc1sc2ncnc(SCc3ccc(C(=O)O)cc3)c2c1C`, the inhibition (at 20 µM) is 9.5% (inactive).

For the molecule `N#C/C(=C\c1ccc(-c2cccc(C(F)(F)F)c2)o1)C(=O)Nn1cnnc1`, the inhibition (at 20 µM) is 49.6% (inactive).

As to `COc1ccccc1N1C(=O)C2C(C(=O)c3ccccc3)=NN(c3ccccc3OC)C2C1=O` (stereo unspecified), the inhibition runs as follows: (at 20 µM) 59.5% (inactive); under setting [1], 13.2%.

With `O=C(Nc1ccc(Cl)cc1C(=O)O)c1ccc2c(c1)C(=O)N(Cc1ccco1)C2=O`, the inhibition (at 20 µM) is 50% (active).

As to `O=C1c2cccc3c(N4CCCCC4)ccc(c23)C(=O)N1c1cccc(O)c1`, under “at 20 µM”, the inhibition is 148% (inactive).

As to `O=C(CN(Cc1ccc(F)cc1)C(=O)CNS(=O)(=O)c1ccc(F)cc1)NCc1ccco1`, the inhibition (at 20 µM) was 1.3% (inactive).

Consider `Cc1ccc2c(nc3s/c(=C\c4ccc(-c5ccccc5C(=O)O)o4)c(=O)n32)c1C`, for which the inhibition (at 20 µM) was 88% (active) and the inhibition under setting [1] was 121%.

On to `CC(C)Nc1cc(N2CCCC2)ccc1[N+](=O)[O-]`, for which, where the note is “at 20 µM”, the inhibition is -0.2% (inactive).

Turning to `COc1ccc2nc(SCC(=O)Nc3nonc3C)[nH]c2c1`, the inhibition (at 20 µM) is 0.1% (inactive).

As to `N/C(Cc1cccc2ccccc12)=N\OC(=O)COc1ccccc1`, the inhibition (at 20 µM) was 2.3% (inactive).

`CN(C)c1ccc(/C=N/N(CCO)C2=NS(=O)(=O)c3ccccc32)cc1`: the inhibition (at 20 µM) is 159% (inactive).

Consider `CC1CCN(C(=O)CSc2nc3ccccc3c(=O)[nH]2)CC1`, for which, for the setting “at 20 µM”, the inhibition is -0.9% (inactive).

On to `Oc1cccc(C=Nc2cccc3ccccc23)c1O`, for which the inhibition (at 20 µM) was 36.3% (inactive).

Take `COc1ccc(NC(=O)CSc2nncc3ccccc23)cc1`: the inhibition (at 20 µM) is -1.5% (inactive).

For the molecule `COc1ccc2cc(/C=C3\SC(=S)NC3=O)c(N3CCOCC3)nc2c1`, under “at 20 µM”, the inhibition is 63.1% (active).

For the molecule `COC(=O)Nc1sc2c(c1C(N)=O)CCC(C)C2` (stereo unspecified), for the setting “at 20 µM”, the inhibition is 0.2% (inactive).

For the molecule `CC(C)CNC(=O)c1cccc(NC(=O)c2ccco2)c1`, the inhibition (at 20 µM) is -0.6% (inactive).

Regarding `CCOC(=O)/C(=C/C=C1\Sc2ccccc2N1CC)C(C)=O`, the inhibition is 114% (active) (at 20 µM) and 145% under setting [1].

As to `CSc1ccc(CNCc2ccc3c(c2)OCO3)cc1`, the inhibition (at 20 µM) was 3.5% (inactive).

For the molecule `Cc1c(C(=O)N(Cc2nccn2C)C(C)C)oc2c(F)cccc12`, under “at 20 µM”, the inhibition is -1% (inactive).

`O=C(CCN1C(=O)S/C(=C/c2ccccc2)C1=O)Nc1ccc(C(=O)O)c(O)c1`: under “at 20 µM”, the inhibition was 29.4% (inactive).

In the case of `COC(=O)/C(N=Nc1c(C)n(C)n(-c2ccccc2)c1=O)=C(\C)O`, under “at 20 µM”, the inhibition is 2.8% (inactive).

In the case of `C#CCN1C(=O)S/C(=C\c2ccc(-c3ccc(Cl)c(C(=O)O)c3)o2)C1=O`, the inhibition (at 20 µM) was 18.9% (inactive).

As for `CN(C)c1ccc(/C=C2\SC(=O)N(CC(O)Cn3c4ccccc4c4ccccc43)C2=O)cc1` (stereo unspecified), the inhibition (at 20 µM) was 120% (active).

In the case of `O=C(O)c1cccc(Cn2c(Cl)c(/C=N/NC(=O)c3cc4ccccc4cc3O)sc2=O)c1`, the inhibition (at 20 µM) was 61.5% (active).

`O=C(N=c1ccn(-c2nc3ccccc3nc2NS(=O)(=O)c2ccc(Cl)cc2)cc1)c1cccs1`: under “at 20 µM”, the inhibition is 19.3% (inactive).

For the molecule `COc1cc(/C=C(\C#N)C(=O)NCC2CCCO2)ccc1OC(C)C` (stereo unspecified), where the note is “at 20 µM”, the inhibition is -1.4% (inactive).

For `COC(=O)Cn1c(C)c(/C=C/c2cc[n+](C)cc2)c2ccccc21`, the inhibition (at 20 µM) is 46.3% (inactive).

For `CC(NCCc1ccc(S(N)(=O)=O)cc1)C(=O)NCCc1ccc(F)cc1` (stereo unspecified), the inhibition (at 20 µM) was 0.6% (inactive).

Regarding `CCOc1cc(/C=N/NC(=O)CN2CCOCC2)ccc1OCc1ccc(Cl)cc1`, under “at 20 µM”, the inhibition was 0.5% (inactive).

Consider `COc1cc2c(cc1OC)CN(C(=O)c1sc(-c3cnccn3)nc1C)CC2`, for which, for the setting “at 20 µM”, the inhibition was 0.1% (inactive).
